# VACV Venus inh = vaccinia inhibition (Venus reporter); Vaccinia virus Venus reporter expression, fluorescence; Potency, µM (series often up to 36.5 µM), inactives show at the highest dose activity change, negative = inhibition, actives largely listed as inhibitors; 330,000 compounds, 0.46% hits; AID 720580; calls by dose curve; tested in A549 cells; also: potency is read from the fitted curve at half-maximal effect; % is scaled to controls: 0 for no effect and ±100 for the full control effect; nearly all actives have a fitted effect of over 30% in size
# MARV entry inh = inhibitors of Marburg virus binding or cell entry; Marburg virus pseudotyped entry inhibition, cell reporter; Potency, µM (doses to about 37.8 µM), for the others: top-dose activity change, negative = inhibition, actives largely listed as inhibitors; 300,000 compounds, 1.8% hits; AID 540276; calls by dose curve; tested in HEK293 cells; also: potency is read from the fitted curve at half-maximal effect; % is scaled to controls: 0 for no effect and ±100 for the full control effect
# Shiga toxin inh = Shiga toxin inhibition | Vero cells, Shiga toxin protein synthesis inhibition reporter | inhibition, % at 38.7 µM | 290,000 compounds, 9.2% hits | AID 2315; in the data active = inhibition mostly above about 28%, no sharp cut-off; inactive = mostly below about 43%; also: 0% is about no effect
# Cycloheximide cs = counter-screen hit for Shiga toxin inhibitors, cycloheximide. cell reporter, cycloheximide protein synthesis inhibition counterscreen. 300,000 compounds, 12% hits. max response, %; in the data active = max response mostly above about 13%, no sharp cut-off; inactive = mostly below about 14%; also: read at 38.3 µM for the half of the compounds with a filed dose; 0% is about no effect
# Vaccinia mCherry = vaccinia inhibition (mCherry reporter) | Vaccinia virus mCherry reporter infection, fluorescence | Potency, µM (series often up to 36.5 µM), without a hit: at the highest dose activity change, negative = inhibition, actives largely listed as inhibitors | 310,000 compounds, 0.63% hits | AID 720579; calls by dose curve; tested in A549 cells; also: potency is read from the fitted curve at half-maximal effect; % is scaled to controls: 0 for no effect and ±100 for the full control effect; nearly all actives have a fitted effect of over 35% in size
# LASV entry inh = inhibitors of Lassa virus binding or cell entry. Potency, µM (top dose mostly 37.9 µM), without a hit: top-dose activity change, negative = inhibition, hits mostly inhibitors. Lassa virus pseudotype entry inhibition, cell reporter. 300,000 compounds, 1.2% hits. AID 540256; calls by dose curve; tested in HEK293 cells; also: potency is read from the fitted curve at half-maximal effect; % is scaled to controls: 0 for no effect and ±100 for the full control effect; nearly all actives have a fitted effect of over 50% in size
# An asterisk follows results filed as active; i = inactive; ? = inconclusive; / = not tested or not shown; [ ] = dose if it differs, or a comment. Many of the other results were omitted from the sample, so hits are more common in it than they were.
SMILES,VACV Venus inh,MARV entry inh,Shiga toxin inh,Cycloheximide cs,Vaccinia mCherry,LASV entry inh
CCOc1ccccc1CNC(=O)c1cnc2sc(N3CCCCCC3)nn2c1=O,-27%,/,/,/,-1%,13%[46.1 µM]
CC(O)(c1ccc(F)c(F)c1)c1nc(-c2cc3ccccc3o2)cs1 (stereo not given),-23%,/,/,/,-11%,/
CC(Sc1nc2ccccc2o1)C(=O)O (stereo not given),/,?,79*,37*,/,-3%
CC(C)(C)N=C1NN=C(c2ccc(Cl)cc2)CS1,/,/,91*,70*,/,/
Cc1nc2ccccc2nc1CN1CCOc2ccc(CN3CCc4sccc4C3)cc2C1,2%,/,/,/,-1%,/
Cc1ccc(S(=O)(=O)N2CCC(C(=O)OCC(=O)N(C)C3CCS(=O)(=O)C3)CC2)cc1C (stereo not given),-9%,-5%,/,/,i,-4%
O=C1C=C(Nc2cccc(Cl)c2)CC(c2ccco2)C1 (stereo not given),-21%,-13%,-12,1,i,3%
CN=C(c1ccc(C)cc1)n1c(=S)nc(-c2ccc(C)cc2)n(C)c1=S,1%,-14%[46.1 µM],85*,43*,0%,17%
COc1ccc2nc(NC(=O)C3CCN(S(=O)(=O)c4cccc5nsnc45)CC3)sc2c1,?,?,-3,-2,?,4.6µM*
O=S(=O)(NCC(O)c1ccccc1)c1cc(Cl)sc1Cl (stereo not given),-7%,-5%[46.1 µM],25*,10,-21%,-3%[46.1 µM]
CCCOc1ccc(-c2nc(OCC)c3ccccc3n2)cc1,-7%,3%,32*,11,i,-7%
CCCN1CCN(C(=O)Cn2c(-c3cccs3)cc3ccccc32)CC1,-11%,/,/,/,-10%,-2%[46.1 µM]
Cc1nn(Cc2ccccc2)c(C)c1C(=O)OCC(=O)c1cc(C)n(CC(F)(F)F)c1C,?,?,23,2,?,1.8µM*
Cc1nn(CCC(=O)N2CCN(S(=O)(=O)c3ccc(Cl)cc3)CC2)c(C)c1C,2%,1%[46.1 µM],-11,-6,-16%,0%
CC(C)CCOc1ccc(C(=O)NCCC(=O)N2CCOCC2)cc1,/,22%,41*,18*,/,29%
COCCNC(=O)CCc1nnc2ccc(N3CCC(C)CC3)nn12,/,/,-9,-3,/,/
Cc1cccc(N/N=C2/COC(C)(C)CC2=O)c1,/,-24%,133*,78*,/,-23%
CCOC(=O)c1ccc(NC(=O)C23CCC(C)(C(=O)O2)C3(C)C)cc1 (stereo not given),/,?,65*,50*,/,?
Cc1sc2ncnc(N(C)C3CCCCC3)c2c1C,-10%,-25%[46.1 µM],45*,11,-9%,-7%
O=C(Nc1ccc2c(c1)CCC2)Nc1ccc2c(c1)OCO2,0%,/,134*,47*,i,/
CCc1ccccc1NC(=O)c1cnc2sc(N3CCCC3)nn2c1=O,-10%,/,/,/,-11%,30%[46.1 µM]
Cc1ccc(S(=O)(=O)NCc2ccccc2)cc1C(=O)N1CC(C)CC(C)C1 (stereo not given),-16%,-32%,/,/,-28%,6%
Cc1ccc(-c2cn(-c3ccccc3)c3[n+]2CCCS3)cc1,?,?,32,-3,/,?
CCC/C=N/NC(=O)c1cccc(Br)c1,-10%,20%[46.1 µM],-6,9,-28%,3%[46.1 µM]
COc1ccc(-n2nc(C(=O)N(C)c3cccc(C(F)(F)F)c3)c3c4ccccc4n(C)c3c2=O)cc1,0%,6%[46.1 µM],/,/,-5%,16%[46.1 µM]
SMILES,VACV Venus inh,MARV entry inh,Shiga toxin inh,Cycloheximide cs,Vaccinia mCherry,LASV entry inh
Oc1ccc(-c2cnns2)c(O)c1,-11%,?,-4,-2,-9%,11µM*
O=C(Nc1ccc(Br)cn1)c1cccc(-c2cc3ccccc3oc2=O)c1,?,?,49*,41*,?,?
c1ccc2c(c1)CC/C2=N/Nc1nc2ccccc2[nH]1,-18%,?,119*,47*,-29%,?
O=C1c2cccc3cccc(c23)C(=O)N1/N=C/c1ccc(O)cc1O,-2%,1%,20,-3,1%,-4%
Cc1cccnc1NC(=O)COc1ccc2oc3c(c2c1)CCCC3,-14%,11%,28*,29*,-17%,?
Oc1ccccc1/C=N/Nc1ccccc1,-23%,?,197*,48*,?,?
C=CCN(c1ccccc1Cl)S(=O)(=O)c1cccc(C(=O)NCCc2ccc(OC)cc2)c1,?,?,26,5,?,12µM*
Cc1ccc(OCC(=O)N/N=C\c2ccc(C)o2)c(C)c1,-12%,15%[46.1 µM],-12,6,-18%,-13%
CCOC(=O)c1ccc(NC(=O)COc2ccccc2OC)cc1,0%,0%,-3,-1,/,0%
CCC(=Nc1ccccc1O)C1=C(O)CC(c2ccccc2)CC1=O (stereo not given),/,/,34,11*,/,/
CCOC(=O)c1ccccc1OCc1cc(/C=N/NC(=O)c2cccnc2)ccc1OC,-17%,?,20,1,-7%,?
CCCN=C(C)C1=C(O)c2ccccc2C1=O,-4%,?,84*,107*,0%,?
COc1ccc(Nc2nc(C)c3ccccc3n2)cc1,-20%,?,135*,27*,-29%,21%
CSc1cccc(NC(=S)N2CCC(c3ccccc3)C2)c1 (stereo not given),-14%,?,50*,20*,-1%,?
O=C(NNC1=C(C(=O)C(F)(F)F)CCC1)c1cccc(Cl)c1,-25%,-23%,85*,28*,/,-22%
CCS(=O)(=O)Nc1cc(C(=O)N2CCC[C@H]2CO)c2c(c1)nc(-c1ccccc1)n2C,-4%,/,/,/,-4%,/
CCOC(=O)c1ccccc1OC(=O)CS(=O)c1ccccc1[N+](=O)[O-] (stereo not given),-7%,-1%[46.1 µM],13,-3,-3%,9%[46.1 µM]
COc1ccc(C(=O)NCCn2cc(SCC(=O)Nc3ccc4c(c3)OCCO4)c3ccccc32)cc1,-11%,?,/,/,-16%,?
COc1ccc(N2CCN(C(=O)c3ccc(NS(=O)(=O)c4cccs4)cc3)CC2)cc1,-3%,20%[46.1 µM],63*,27*,-9%,?
O=C(CSc1nnc(Nc2ccccc2F)s1)Nc1cccc(S(=O)(=O)N2CCCCC2)c1,?,?,75*,42*,?,?
CCc1nc(SCC(=O)c2ccc(Cl)s2)c2oc3ccccc3c2n1,/,?,89*,46*,/,18%
CCOc1cc(CNC(=O)C(NS(=O)(=O)c2cccs2)C(C)C)cc(OCC)c1OCC (stereo not given),-6%,/,/,/,-11%,3%[46.1 µM]
COc1c(S(=O)(=O)N2CCN(C(=O)c3ccco3)CC2)ccc(Cl)c1Cl,/,/,-7,-2,/,/
CCOc1ccc(/C=C/C(O)=C2/C(=O)N(C)C3(C)CC2c2ccccc2O3)cc1OC (stereo not given),-28%,?,-12,-5,?,3.5µM*
COc1ccc2c(c1)C(c1ccccc1)NC(=O)C2 (stereo not given),-7%,/,/,/,i,/
C=CCCC(=O)N1CCC(Oc2cccc(C(=O)NCc3ccccn3)c2)CC1,-12%,-23%,-36,-2,-1%,6%
O=C(Nc1ccc(F)cc1)Nc1cc(OCC(F)(F)F)cc(OCC(F)(F)F)c1,?,8.9µM*,-6,7,10µM*,18µM*
COc1ccc(-c2cc(C(F)(F)F)nc(-n3nc(C(F)(F)F)cc3C)n2)cc1,-7%,1%[46.1 µM],/,/,-8%,8%[46.1 µM]
CCCSc1nc2c(c(=O)[nH]1)C(c1ccc(F)cc1F)CC(=O)N2 (stereo not given),-15%,5%[46.1 µM],/,/,-5%,-22%[46.1 µM]
